Assay results as given in PubChem BioAssay (NCATS).
Records with an inconclusive call do not appear. Where a call stands in place of a potency, no number is given. Active and inactive are the calls of the source. Unless noted, the call rests on the fitted dose curve; in most records, active means well fitted curve in the direction sought with a large enough effect; inconclusive means small, poorly fitted or top-dose-only effect, or another doubt; inactive means no such curve, though single readings can be large; an effect the other way counts as inactive or inconclusive.

Target: Cytochrome P450 2C19 (Homo sapiens) (UniProt P33261)
Sequence (P33261 whole entry, looked up): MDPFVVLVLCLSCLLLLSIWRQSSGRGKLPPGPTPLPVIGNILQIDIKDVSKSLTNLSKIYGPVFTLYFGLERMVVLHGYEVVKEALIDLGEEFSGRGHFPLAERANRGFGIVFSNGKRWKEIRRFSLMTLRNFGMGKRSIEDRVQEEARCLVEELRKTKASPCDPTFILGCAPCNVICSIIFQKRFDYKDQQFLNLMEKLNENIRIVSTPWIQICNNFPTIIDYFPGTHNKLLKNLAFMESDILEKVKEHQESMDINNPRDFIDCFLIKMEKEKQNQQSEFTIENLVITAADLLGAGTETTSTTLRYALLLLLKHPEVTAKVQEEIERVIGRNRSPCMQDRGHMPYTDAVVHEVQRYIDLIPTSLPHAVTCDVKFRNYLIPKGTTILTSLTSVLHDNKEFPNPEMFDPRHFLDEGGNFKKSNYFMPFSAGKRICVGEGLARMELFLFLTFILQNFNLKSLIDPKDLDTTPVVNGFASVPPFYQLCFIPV
Experiment: qHTS Assay for Inhibitors and Substrates of Cytochrome P450 2C19 (AID 899); further: nearly all actives have a fitted effect of over 60% in size; further: potency means the concentration at half of the fitted maximal effect
Settings: recombinant CYP2C19, luciferin-H EGE luminescence; series mostly up to 11.4 µM
How it was run: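 Luminescent read-out of luciferin formed from Luciferin-H EGE (10uM, equal to KM). Enzyme 5nM in 50mM KPO4; compound added, 10 min at 37C, then NADPH regenerating system for 60 min at 37C. Full inhibition defined by 57uM ketoconazole.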
For `CO[C@@H]1COC(=O)[C@@H](CCSC)NC(=O)C/C=C\[C@@H](C)COC(=O)[C@H](C)NC(=O)C/C=C\[C@H]1C`, the Potency was “inactive”. For `O=C1C[C@H](c2ccccc2)[C@@H](c2ccc(Br)cc2)O1`, the Potency was 0.398 µM (active). In the case of `CC(=O)OC[C@@H]1O[C@H](C/C=N\O[C@@H](C)c2cn([C@H]3COC[C@H]3O)nn2)C=C[C@@H]1OC(C)=O`, the Potency is reported as “inactive”. With `CO[C@@H]1COC(=O)[C@H]2CCCN2C(=O)[C@@H](C)COC(=O)CCC[C@H]1C` the Potency was “inactive”. For `CCN1C(=O)[C@@H]2[C@H]3C(=CC[C@@H]2C1=O)C1(OCCCO1)[C@H]1O[C@@H]1[C@H]3O`, the Potency was 1.58 µM (active). In the case of `COC(=O)C/C=C\[C@@H](C)[C@@H](/C=N\O[C@@H](C)c1cn([C@H]2COC[C@H]2O)nn1)OC`, the Potency is reported as “inactive”. With `COC(=O)[C@H](Cc1ccccc1)NC(=O)[C@@H](C)CO` the Potency was 1.26 µM (active). In the case of `O=C1[C@H]2[C@H]3[C@H](O)[C@H](O)C/C(=N/OC[C@@H](O)COCc4ccco4)[C@@H]3CC[C@@H]2C(=O)N1C[C@@H]1CCCO1`, the Potency is reported as “inactive”. With `CC(C)=NO[C@@H](C)c1cn([C@@H]2COC[C@@H]2O)nn1` the Potency was “inactive”. For `C[C@@H]1/C=C\CC(=O)OC[C@H](C)C(=O)N[C@@H](C)C(=O)OC1`, the Potency was “inactive”. In the case of `CO[C@@H]1COC(=O)[C@H](C)NC(=O)C/C=C\[C@@H](C)[C@@H](NS(=O)(=O)c2ccc(C)cc2)COC(=O)C/C=C\[C@@H]1C`, the Potency is reported as “inactive”. In the case of `COc1ccc(O[C@H]2C=C[C@@H](c3ccccc3)O[C@@H]2CO/N=C(\C)CCN2CCc3nc(-c4ccccc4)c(-c4ccccc4)cc3C2)cc1`, the Potency is reported as 0.251 µM (active). In the case of `CO[C@@H]1COC(=O)[C@H]2CCCN2C(=O)C/C=C\[C@@H](C)[C@H](OC)COC(=O)[C@H]2CCCN2C(=O)C/C=C\[C@H]1C`, the Potency is reported as “inactive”. With `CCOC(=O)CCN1C(=O)[C@H]2[C@@H]3[C@H](O)[C@H](O)CC(=O)[C@H]3CC[C@H]2C1=O` the Potency was “inactive”. With `O=C1[C@H]2[C@H]3[C@H](O)[C@H](O)C/C(=N/OCc4ccccc4)[C@H]3CC[C@@H]2C(=O)N1C[C@@H]1CCCO1` the Potency was “inactive”. For `C=CC1=C[C@@H](O)C2OC2C12OCCCO2` (stereo partly specified), the Potency was “inactive”.

Tested on: not listed separately
Experiment: Confirmation and Secondary Assay for Modulators of Hemoglobin Beta Chain Splicing at IVS2 654 locus (AID 910);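 further: HeLa cells stably carrying EGFP split by mutant beta-globin IVS2-654 intron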
Settings: HeLa EGFP-654 splicing reporter, GFP fluorescence, 48 h; series mostly up to 46.1 µM
How it was run: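 HeLa cells stably expressing EGFP interrupted by β-globin IVS2-654 intron, seeded overnight in Opti-MEM/2% FCS, then treated 2 days at 37 °C. Restored splicing read as total peak GFP intensity per well by laser scanning cytometry (488 nm excitation, 500–520 nm emission); 500 nM antisense PNA as control.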
With `CCOC(=O)C1=C[C@@]2(CC)CCCN3CCc4c(n1c1ccccc41)C32` (stereo partly specified) the outcome was “inactive”. In the case of `CC(=O)[C@]1(O)CCC2C3CC(C)C4=CC(=O)C=CC4(C)[C@@]3(F)C(O)C[C@]21C` (stereo partly specified), the outcome is reported as “inactive”. In the case of `CC1(C)C(=O)C=C[C@]2(C)C1CC(=O)[C@]1(C)C2CC[C@@]2(C)C(c3ccoc3)OC(=O)C3O[C@@]321` (stereo partly specified), the outcome is reported as “inactive”. For `CNC(C)C1CC[C@H](N)[C@@H](OC2C(N)C[C@H](N)[C@@H](OC3OC[C@](C)(O)C(NC)[C@H]3O)C2O)O1` (stereo partly specified), the outcome was “inactive”. For `CC(=O)N1CCN(c2ccc(OCC3CO[C@@](Cn4ccnc4)(c4ccc(Cl)cc4Cl)O3)cc2)CC1` (stereo partly specified), the outcome was “inactive”. With `C=C1c2c(Cl)ccc(O)c2C(O)=C2C(=O)[C@]3(O)C(O)=C(C(N)=O)C(=O)C(N(C)C)C3C(O)C12` (stereo partly specified) the outcome was “inactive”. With `CC(C)CC1C(=O)N2CCCC2C2(O)O[C@@](NC(=O)C3C=C4c5cccc6[nH]c(Br)c(c56)CC4N(C)C3)(C(C)C)C(=O)N12` (stereo partly specified) the outcome was “inactive”. With `CC1CC[C@@]2(C(=O)O)CC[C@]3(C)C(=CCC4[C@@]5(C)CCC(O)C(C)(C)C5CC[C@@]43C)C2C1C` (stereo partly specified) the outcome was “inactive”. For `CN1C[C@H](C(=O)N[C@@]2(C)O[C@@]3(O)C4CCCN4C(=O)C(Cc4ccccc4)N3C2=O)C[C@H]2c3cccc4[nH]cc(c34)C[C@H]21` (stereo partly specified), the outcome was “inactive”. For `COc1cc2c(c(OC)c1OC)-c1ccc(OC)c(=O)cc1C(NC(C)=O)CC2` (stereo unspecified), the outcome was “inactive”. In the case of `CC1CC2C3CC(F)C4=CC(=O)C=C[C@@]4(C)[C@@]3(F)C(O)C[C@]2(C)[C@]1(O)C(=O)COC(=O)C(C)(C)C` (stereo partly specified), the outcome is reported as “inactive”. With `CC(=O)OC1CCC2(C)C3=C(CCC2C1(C)C)[C@@]1(C)CCC(C(C)CCC=C(C)C)[C@@]1(C)CC3` (stereo partly specified) the outcome was “inactive”. In the case of `COC(=O)C1C(O)CC[C@H]2CN3CCc4c([nH]c5ccccc45)C3C[C@H]12` (stereo partly specified), the outcome is reported as “inactive”. For `COc1cc2c(cc1OC)C1C(=O)c3c(cc4c(c3O)C=CC(C)(C)O4)OC1CO2` (stereo unspecified), the outcome was “inactive”. For `CC(C)(C)NCC(O)COc1cccc2c1CC(O)C(O)C2` (stereo unspecified), the outcome was “inactive”.

Tested on: not listed separately
Experiment: qHTS Assay for Identification of Small Molecule Agonists for Hypoxia Response Element Signaling Pathway (AID 914; active means well fitted activation curve with a large enough effect in the signal ratio, with a control signal flat, not every such curve was filed as active; the % refers to the signal ratio)
Settings: ME-180 (cervical carcinoma) HRE-bla reporter, beta-lactamase ratio, CoCl2, 17 h; hits give high values
How it was run: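 A beta-lactamase reporter under hypoxia response element control in ME-180 cells served as the system. Compound titrations plus EC50 CoCl2 ran 17 h at 37 degrees Celsius; AC50 values were fitted from %Activity.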
For `C[C@H]1COC(=O)[C@H]2CCCN2C(=O)[C@@H](C)COC(=O)[C@H](Cc2ccccc2)NC1=O`, the activation was -0.107% (inactive). In the case of `Cc1ccc(S(=O)(=O)N[C@H]2COC(=O)C/C=C\[C@@H](C)[C@H](NS(=O)(=O)c3ccc(C)cc3)COC(=O)[C@H](C)NC(=O)C/C=C\[C@H]2C)cc1`, the activation is reported as 3.42% (inactive). With `COC(=O)[C@H](Cc1ccccc1)NC(=O)[C@@H](C)CO` the activation was 5.86% (inactive). In the case of `C[C@@H]1/C=C\CC(=O)OC[C@H](C)C(=O)N[C@@H](C)C(=O)OC1`, the activation is reported as 0.738% (inactive). In the case of `CCOC(=O)CCN1C(=O)[C@H]2[C@@H]3[C@H](O)[C@H](O)CC(=O)[C@H]3CC[C@H]2C1=O`, the activation is reported as 2.87% (inactive).
